Results on 40 compounds are retold here after PubChem BioAssay (NCATS).

Molecules are shown by their SMILES. Results filed as inconclusive are left out. Values without a mark were called inactive. Calls of active or inactive are those of the source. Calls come from the whole dose curve; as a rule, active = well fitted inhibition curve with a large enough effect; inconclusive = small, poorly fitted or top-dose-only effect; inactive = flat fitted curve, though single readings scatter. Square brackets hold non-standard residues; d marks the D form. Peptide text beside a SMILES is read from it. Orn = NCCC[CH](N)C(=O)O
Potency is the fitted concentration of half-maximal effect.

The target of this experiment is Luciferin 4-monooxygenase (Photinus pyralis) (UniProt P08659). Kind of experiment: Biochemical firefly luciferase enzyme assay for NPC (AID 624030).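 For activity change, negative = inhibition: 0% = DMSO and -100% = full luciferase inhibition by PTC124 control.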 Note: nearly all actives have a fitted effect of over 70% in size. As to conditions: purified P. pyralis luciferase, luminescence, 5 min; series mostly up to 58.6 µM; activity change, negative = inhibition: at the top concentration. From the text: Charcot-Marie-Tooth-Association [CMTA] National Center for Advancing Translational Sciences [NCATS] Charcot-Marie-Tooth (CMT) disease was first characterized by Jean-Martin Charcot and Pierre Marie in France and, independently, by Howard Henry Tooth in England in 1886. CMT is one of the most common inherited neurological diseases, affecting approximately 1 in 2,500 Americans. […] The most prevalent type of CMT is known as CMT1A and caused by a duplication of the PMP22 gene which leads to over-expression of this protein. PMP22 is a glycosylated intrinsic membrane protein accounting for 2-5% of the myelin protein content, and its over-expression results in demyelination and subsequently axonal loss. A pair of cellular transcription-based assays was developed in the S16 rat Schwann cell lines (Hai, M., et al., 2002) stably transfected with orthogonal reporters - firefly luciferase (Fluc) and beta-lactamase (beta-Lac) - whose expression is driven by an intronic regulatory element of the PMP22 gene (Jones, E.A., et al., 2011) to recapitulate endogenous expression of PMP22. A comprehensive library of approved drugs, the NCGC Pharmaceutical Collection (Huang, R., et al., 2011), was screened in the cross-validating platform of the orthogonal reporter assays to identify drug modulators inhibitory towards PMP22 expression. A set of counter-screens was devised to address non-specific activity of the library. An ATP-dependent CellTiter-Glo assay (developed by Promega Corp) was utilized to control cell viability. In addition, biochemical Fluc enzyme assay was performed to assess direct inhibition of the Fluc enzymatic activity. References Hai, M., Muja, N., DeVries, G.H., Quarles, R.H. and Patel, P.I. Comparative analysis of Schwann cell lines as model systems for myelin gene transcription studies. J Neurosci Res, 2002. 69(4): pp 497-508 Huang, R., Southall, N., Wang, Y., Yasgar A., Shinn P., Jadhav, A. , Nguyen, D.-T. and Austin, C.P., The NCGC pharmaceutical collection: a comprehensive resource of clinically approved drugs enabling repurposing and chemical genomics. Sci Transl Med, 2011. 3(80): p. 80ps16.
Chain of Luciferin 4-monooxygenase (Photinus pyralis) (P08659 whole entry, looked up): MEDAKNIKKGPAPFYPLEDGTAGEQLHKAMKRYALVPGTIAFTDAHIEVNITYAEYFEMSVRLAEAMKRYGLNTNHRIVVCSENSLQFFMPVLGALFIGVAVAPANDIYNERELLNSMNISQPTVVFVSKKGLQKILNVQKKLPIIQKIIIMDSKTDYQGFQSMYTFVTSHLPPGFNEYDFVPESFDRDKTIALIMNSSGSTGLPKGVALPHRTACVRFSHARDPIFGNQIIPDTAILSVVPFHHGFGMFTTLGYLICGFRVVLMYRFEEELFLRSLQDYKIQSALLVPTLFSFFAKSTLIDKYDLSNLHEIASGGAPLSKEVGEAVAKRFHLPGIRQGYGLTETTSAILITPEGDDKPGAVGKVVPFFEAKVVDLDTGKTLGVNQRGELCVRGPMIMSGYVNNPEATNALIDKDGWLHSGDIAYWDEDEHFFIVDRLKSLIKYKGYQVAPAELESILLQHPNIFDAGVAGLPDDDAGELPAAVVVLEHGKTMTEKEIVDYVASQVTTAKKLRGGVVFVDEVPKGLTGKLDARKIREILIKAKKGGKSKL
Compounds were transferred to the plates in 23nl, and one microliter/well luciferase enzyme-buffer solution (10 nM P. pyralis luciferase and 50 mM Tris Acetate final concentrations) was dispensed yielding a final reaction volume of […]. Luciferase luminescence was measured by a ViewLux plate reader within 5 minutes of enzyme-buffer addition. The % activity was determined by normalizing to the average readings of PTC124 (a positive control) relative to DMSO (0% Activity). The concentration-effect curves were then classified based on curve quality (r2), response magnitude and degree of measured activity.
Regarding `CC(=O)OCC(=O)C1(O)CCC2C3CCC4=CC(=O)CCC4(C)C3C(O)CC21C` (stereo not given), the “activity change, negative = inhibition” value was -5.54%.
Same read-out and setting: then `CCN1C(=O)c2ccccc2C1Nc1cccc(OCCN2CCCCC2)c1` (stereo not given), with 1.18%; and `CCC(Oc1ccccc1)C(=O)NC1C(=O)N2C1SC(C)(C)C2C(=O)O` (stereo not given), with -1.39%.
Regarding `CN1C2CCC1CC(NC(=O)n1c(=O)[nH]c3ccccc31)C2` (stereo not given), the “activity change, negative = inhibition” value is -1.13%.
As to `CC12C=CC(=O)C=C1CCC1C2C(O)CC2(C)C1CCC2(O)C(=O)COC(=O)CCC(=O)O` (stereo not given), the “activity change, negative = inhibition” value is -0.0354%.
On the same count and under the same terms, then `CC#CC[C@@H](C)[C@@H](O)/C=C/[C@H]1[C@H]2c3cccc(CCCC(=O)O)c3O[C@H]2C[C@@H]1O`, with 1.74%; and `CC(C)=CCC/C(C)=C\CC/C(C)=C\CC/C=C(\C)CC/C=C(\C)CCC=C(C)C`, with 2.76%.
Take `O=S(=O)(O)OCC1OC(COS(=O)(=O)O)(C2(OS(=O)(=O)O)OC(CO)C(OS(=O)(=O)O)C(OS(=O)(=O)O)C2OS(=O)(=O)O)C(OS(=O)(=O)O)C1OS(=O)(=O)O` (stereo not given): the “activity change, negative = inhibition” value was -0.087%.
Turning to `CC1NC(=O)C(N)CNC(=O)C(C2CCN=C(N)N2)NC(=O)/C(=C/NC(N)=O)NC(=O)C(CNC(=O)CC(N)CCCN)NC1=O` (stereo not given), the “activity change, negative = inhibition” value was 9.29% [at 24.9 µM].
`O=C1O[C@H]2[C@@H](OC(O)[C@@H]2O)[C@H]1O` (stereo not given in full): the “activity change, negative = inhibition” value was -3.82%.
On to `CC(C)CC1NC(=O)C(CCCN)NC(=O)C(C(C)C)NC(=O)C2CCCN2C(=O)C(Cc2ccccc2)NC(=O)C(CC(C)C)NC(=O)C(CCCN)NC(=O)C(C(C)C)NC(=O)C2CCCN2C(=O)C(Cc2ccccc2)NC1=O` (stereo not given) (cyclo(FPV[Orn]LFPV[Orn]L); configuration not given here), for which the “activity change, negative = inhibition” value is -0.321%.
Consider `CCCCCCCCCCCCCCCC(=O)O[C@@H]1CC(C)=C(\C=C/C(C)=C\C=C/C(C)=C\C=C\C=C(C)\C=C\C=C(C)\C=C\C2=C(C)C[C@@H](OC(=O)CCCCCCCCCCCCCCC)CC2(C)C)C(C)(C)C1`, for which the “activity change, negative = inhibition” value is -3.65%.
For the compound `C#CC1(OC(C)=O)CCC2C3CCC4=CC(OC(C)=O)CCC4C3CCC21C` (stereo not given), the “activity change, negative = inhibition” value was -5.11%.
Same read-out and setting: then `CCC(C)C1OC2(C=CC1C)CC1CC(C/C=C(/C)C(OC3CC(OC)C(OC4CC(OC)C(NC(C)=O)C(C)O4)C(C)O3)C(C)/C=C\C=C3\COC4C(O)C(C)=CC(C(=O)O1)C34O)O2` (stereo not given), with -9.07%; and `C[N+]1(C)C2CCC1CC(OC(=O)C(O)c1ccccc1)C2` (stereo not given), with 1.26%; and `CCO[C@@H](Cc1ccc(OCCc2ccc(OS(C)(=O)=O)cc2)cc1)C(=O)O`, with -17.8%.
Same read-out and setting: then `CCN(CC)CCOc1ccc(/C(=C(/Cl)c2ccccc2)c2ccccc2)cc1`, with 6.1%; and `CC(=O)O[C@@H]1C(=O)O[C@H]2[C@@H]1OC(=O)[C@@H]2OC(C)=O`, with -14.5%.
With `COCC1=C(C(=O)OC(C)OC(=O)OC(C)C)N2C(=O)C(NC(=O)/C(=N/OC)c3csc(N)n3)[C@H]2SC1` (stereo not given in full), the “activity change, negative = inhibition” value was -5.44%.
Turning to `CCC(=O)C(Cc1ccccc1)(Cc1ccccc1)CC(C)N(C)C` (stereo not given), the “activity change, negative = inhibition” value was 2.41% [at 123 µM].
On to `CC/C(O)=N/S(=O)(=O)c1ccc(-c2c(-c3ccccc3)noc2C)cc1`, for which the “activity change, negative = inhibition” value is -3.47%.
On to `[2H]c1c([2H])c([2H])c2c([nH]c(=S)n2C2CCN(CCCC(=O)c3ccc(F)cc3)CC2)c1[2H]`, for which the “activity change, negative = inhibition” value is -10.2%.
With `CCC(=O)OCC(=O)C1(OC(=O)CC)C(C)CC2C3CCC4=CC(=O)C=CC4(C)C3(Cl)C(O)CC21C` (stereo not given), the “activity change, negative = inhibition” value is -5.88%.
Consider `CC1(C)C(/C=C/C=C/C=C/C=C2\N(CCCCS(=O)(=O)O)c3ccc4ccccc4c3C2(C)C)=[N+](CCCCS(=O)(=O)[O-])c2ccc3ccccc3c21`, for which the Potency was 28.7 µM (active).
Regarding `O=C(CO)NCCCOc1cccc(CN2CCCCC2)c1`, the “activity change, negative = inhibition” value is 1.63%.
In the case of `CC(=O)OCC1=C(C(=O)O)N2C(=O)C(NC(=O)Cc3ccccc3)C2SC1` (stereo not given), the “activity change, negative = inhibition” value is -3.58%.
Still for that read-out and setting: then `c1cnc2cc3c(cc2n1)[C@@H]1CNC[C@@H]3C1`, with 1.04%; and `CCN1CCC[C@@H]1CNC(=O)c1cc(S(=O)(=O)CC)ccc1OC`, with -2.47%; and `C=C[C@]1(C)C[C@@H](OC(=O)CO)[C@]2(C)C(C)CC[C@]3(CCC(=O)[C@H]32)[C@@H](C)[C@@H]1O` (stereo not given in full), with -0.3%.
`CO/N=C(\C(=O)N[C@@H]1C(=O)N2C(C(=O)[O-])=C(C[n+]3cccc4c3CCCC4)CS[C@H]12)c1csc(N)n1`: the “activity change, negative = inhibition” value is -17.7%.
The same measure, in the same setting: then `CCN(CCO)CCn1c(Cc2ccccc2)nc2c1c(=O)n(C)c(=O)n2C`, with -2.58%.
As for `COc1ccc(-c2nc3ccc(C4=C(C)CC(=O)NN4)cc3[nH]2)cc1`, the Potency is 12.8 µM (active).
Take `COc1ccc(CCNC[C@H](O)COc2cccc(C)c2)cc1OC`: the “activity change, negative = inhibition” value was -1.54%.
As to `CC(=O)OC1CCC2(C)C(=CCC3C2CCC2(C)C(C(C)=O)CCC32)C1` (stereo not given), the “activity change, negative = inhibition” value was 0.644%.
With `CC(C)N(Cc1ccccc1)C(C)C` (tested in a mixture with another compound), the “activity change, negative = inhibition” value is 0.335%.
Take `CC(=O)OCC(=O)[C@@]1(O)[C@H](C)C[C@H]2C3C[C@H](F)C4=CC(=O)C=CC4(C)C3[C@@H](O)CC21C` (stereo not given in full): the “activity change, negative = inhibition” value is 0.599%.
Same read-out and setting: then `CCCC(=O)O[C@]1(C(=O)COC(=O)CC)CC[C@@H]2[C@@H]3CCC4=CC(=O)CC[C@]4(C)[C@H]3[C@@H](O)C[C@@]21C`, with 54.4%.
With `CC(=O)NC(CCC(N)=O)C(=O)O` (stereo not given), the “activity change, negative = inhibition” value is -2.92%.
The same measure, in the same setting: then `CCOC(=O)C(CS)NCCN[C@@H](CS)C(=O)OCC` (stereo not given in full), with -16%.
Regarding `O=C(OCC1OC(OC(=O)c2cc(O)c(O)c(OC(=O)c3cc(O)c(O)c(O)c3)c2)[C@@H](OC(=O)c2cc(O)c(O)c(OC(=O)c3cc(O)c(O)c(O)c3)c2)C(OC(=O)c2cc(O)c(O)c(OC(=O)c3cc(O)c(O)c(O)c3)c2)C1OC(=O)c1cc(O)c(O)c(OC(=O)c2cc(O)c(O)c(O)c2)c1)c1cc(O)c(O)c(OC(=O)c2cc(O)c(O)c(O)c2)c1` (stereo not given in full), the Potency is 12.8 µM (active).
